According to the supplement of paper PMC7724964:

T1: NR1H3 204-447 Hormone_recep (domain begin residue: 204, domain end residue: 447), Q13133
T1 chain: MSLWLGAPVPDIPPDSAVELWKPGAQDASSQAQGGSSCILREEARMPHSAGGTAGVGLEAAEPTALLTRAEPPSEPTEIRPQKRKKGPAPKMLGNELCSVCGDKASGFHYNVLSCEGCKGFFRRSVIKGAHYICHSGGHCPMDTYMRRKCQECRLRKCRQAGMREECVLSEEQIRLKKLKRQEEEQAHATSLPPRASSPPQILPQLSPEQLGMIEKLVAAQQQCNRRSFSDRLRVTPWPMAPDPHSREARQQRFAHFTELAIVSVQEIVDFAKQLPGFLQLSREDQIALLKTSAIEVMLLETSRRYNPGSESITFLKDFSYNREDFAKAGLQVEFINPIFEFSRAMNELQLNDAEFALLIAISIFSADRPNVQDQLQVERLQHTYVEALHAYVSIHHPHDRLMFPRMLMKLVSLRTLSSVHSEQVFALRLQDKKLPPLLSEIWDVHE

T2: NR1H4 256-474 Hormone_recep (domain begin residue: 256, domain end residue: 474), Q96RI1
T2 chain: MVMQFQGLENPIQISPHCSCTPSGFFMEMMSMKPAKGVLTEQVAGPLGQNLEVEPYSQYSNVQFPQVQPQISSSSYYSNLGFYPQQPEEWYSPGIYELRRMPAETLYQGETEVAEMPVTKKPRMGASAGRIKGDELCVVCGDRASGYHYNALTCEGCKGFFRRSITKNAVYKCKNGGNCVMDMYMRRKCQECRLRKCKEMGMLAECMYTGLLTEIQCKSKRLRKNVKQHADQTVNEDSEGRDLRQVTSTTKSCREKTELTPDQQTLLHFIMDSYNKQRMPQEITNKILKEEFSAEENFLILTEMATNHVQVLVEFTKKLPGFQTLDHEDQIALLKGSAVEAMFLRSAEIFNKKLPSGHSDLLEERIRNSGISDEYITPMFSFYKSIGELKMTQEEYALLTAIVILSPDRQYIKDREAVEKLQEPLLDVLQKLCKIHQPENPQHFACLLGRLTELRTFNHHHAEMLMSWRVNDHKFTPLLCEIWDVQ

T3: NR2C1 355-603 Hormone_recep (domain begin residue: 355, domain end residue: 603), P13056
T3 chain: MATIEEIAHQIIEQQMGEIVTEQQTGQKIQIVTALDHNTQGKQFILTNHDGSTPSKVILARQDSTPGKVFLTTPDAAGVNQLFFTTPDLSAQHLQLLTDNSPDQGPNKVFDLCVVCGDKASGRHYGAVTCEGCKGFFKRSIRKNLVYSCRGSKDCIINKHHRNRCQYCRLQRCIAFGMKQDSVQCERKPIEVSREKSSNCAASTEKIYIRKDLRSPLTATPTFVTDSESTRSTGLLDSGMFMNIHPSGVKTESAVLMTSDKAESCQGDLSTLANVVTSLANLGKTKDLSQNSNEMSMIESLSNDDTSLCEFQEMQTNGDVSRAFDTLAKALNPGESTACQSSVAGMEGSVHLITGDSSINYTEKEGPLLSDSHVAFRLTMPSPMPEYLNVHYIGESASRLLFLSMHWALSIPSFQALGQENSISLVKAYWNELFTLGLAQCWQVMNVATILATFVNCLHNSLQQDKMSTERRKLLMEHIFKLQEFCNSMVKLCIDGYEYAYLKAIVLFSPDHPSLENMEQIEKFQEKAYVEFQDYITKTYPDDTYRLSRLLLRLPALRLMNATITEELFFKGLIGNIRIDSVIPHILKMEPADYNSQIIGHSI

T4: NR4A2 327-598 Hormone_recep (domain begin residue: 327, domain end residue: 598), P43354
T4 chain: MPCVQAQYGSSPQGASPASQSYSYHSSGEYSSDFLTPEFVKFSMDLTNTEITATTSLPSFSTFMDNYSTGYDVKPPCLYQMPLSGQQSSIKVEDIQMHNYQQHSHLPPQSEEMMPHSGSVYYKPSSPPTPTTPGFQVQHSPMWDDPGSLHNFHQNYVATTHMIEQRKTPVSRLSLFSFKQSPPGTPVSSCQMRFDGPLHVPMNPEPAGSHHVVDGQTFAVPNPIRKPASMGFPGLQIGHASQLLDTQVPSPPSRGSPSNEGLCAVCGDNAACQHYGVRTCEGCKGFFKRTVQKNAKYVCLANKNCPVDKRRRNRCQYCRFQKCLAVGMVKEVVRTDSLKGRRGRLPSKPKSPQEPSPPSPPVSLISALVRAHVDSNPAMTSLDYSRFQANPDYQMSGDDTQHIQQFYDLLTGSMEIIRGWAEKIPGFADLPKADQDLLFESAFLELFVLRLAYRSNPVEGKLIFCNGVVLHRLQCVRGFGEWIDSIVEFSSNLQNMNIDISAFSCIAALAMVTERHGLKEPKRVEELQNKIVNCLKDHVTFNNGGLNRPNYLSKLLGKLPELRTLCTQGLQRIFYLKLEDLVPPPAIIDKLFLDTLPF

T5: NR4A3 356-626 Hormone_recep (domain begin residue: 356, domain end residue: 626), Q92570
T5 chain: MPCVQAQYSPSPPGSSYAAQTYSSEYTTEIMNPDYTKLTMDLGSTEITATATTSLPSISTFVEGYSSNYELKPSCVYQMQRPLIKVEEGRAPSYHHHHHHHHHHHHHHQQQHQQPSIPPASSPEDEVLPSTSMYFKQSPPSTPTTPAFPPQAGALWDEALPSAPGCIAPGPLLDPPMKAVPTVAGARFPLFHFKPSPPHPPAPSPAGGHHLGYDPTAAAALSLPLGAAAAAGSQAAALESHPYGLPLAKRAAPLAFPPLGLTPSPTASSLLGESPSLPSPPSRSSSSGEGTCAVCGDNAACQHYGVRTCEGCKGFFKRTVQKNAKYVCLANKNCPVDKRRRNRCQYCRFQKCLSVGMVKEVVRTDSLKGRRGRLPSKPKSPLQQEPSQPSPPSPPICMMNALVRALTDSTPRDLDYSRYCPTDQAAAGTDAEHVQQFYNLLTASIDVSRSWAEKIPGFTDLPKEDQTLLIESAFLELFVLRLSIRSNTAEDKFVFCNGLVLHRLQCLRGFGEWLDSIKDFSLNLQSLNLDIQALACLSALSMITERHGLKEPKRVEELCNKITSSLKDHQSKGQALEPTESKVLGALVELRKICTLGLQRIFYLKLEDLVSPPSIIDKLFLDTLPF

B1: unnamed (peptide)
chain: EYYPEWDFLWRHMQEP
B2: unnamed (peptide)
chain: QDEDVWWAWMMGLGME
B3: unnamed (peptide)
chain: SADSMYPELDWLVWAM
B4: unnamed (peptide)
chain: TQEMWDWVMMIEMTEF
B5: unnamed (peptide)
chain: QEWQAWMLSMEEGEMM
B6: unnamed (peptide)
chain: DYPEVEWLTQQWDFWS
B7: unnamed (peptide)
chain: EMLLDQQMWEWVQAMS
B8: unnamed (peptide)
chain: YPEIAWLQQMMQSDSR
B9: unnamed (peptide)
chain: WQEWLDYTVESQYTLV
B10: unnamed (peptide)
chain: GDLEQHLMEWWTREVF
B11: unnamed (peptide)
chain: LAFGEWLDKEIGLAYF
B12: unnamed (peptide)
chain: AAPGSWDYSLLEFHYL
B13: unnamed (peptide)
chain: NQWGPYWSFSFVPMDW
B14: unnamed (peptide)
chain: PYTGIWFGEYLHNFIP
B15: unnamed (peptide)
chain: MPDVPYQWVDLTEWFM
B16: unnamed (peptide)
chain: WGPFLSFQYAVDPTQE
B17: unnamed (peptide)
chain: TELPPLPYAWQDYAHW
B18: unnamed (peptide)
chain: DEWWMFYPQPMYDLWH
B19: unnamed (peptide)
chain: GWSPWYEGRGVDWMTW
B20: unnamed (peptide)
chain: LNDSEQWFTWAYKYVD
B21: unnamed (peptide)
chain: SPFDFWPLQSWWFKTM
B22: unnamed (peptide)
chain: SHDMYEMIMWFFYQTE
B23: unnamed (peptide)
chain: TMSLWPSSWDIITLNS
B24: unnamed (peptide)
chain: QTMQRQWLDILLSLEL
B25: unnamed (peptide)
chain: QWSVEPWWHEMVIQGI
B26: unnamed (peptide)
chain: AFKQLMFHVIGEEYSV
B27: unnamed (peptide)
chain: QQEPWWWMDWDFQQAE
B28: unnamed (peptide)
chain: PYHDSWFYWPGLTEGV
B29: unnamed (peptide)
chain: QQAQPRWWSMVLQHEW
B30: unnamed (peptide)
chain: LTMAQQFPYLWSALSN

Biological target: T1, NR1H3 204-447 Hormone_recep (domain …
Assay: phage ELISA signal ratio (GST-PRM binding over GST background); higher = stronger binding of peptide-phage to the PRM
Summary of the method: (§1)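 An M13 phage library with randomized hexadecapeptides on the gene-8 major coat protein, each peptide lacking cysteine and flanked by glycine, was selected for five rounds against human peptide recognition domains fused to the C-terminus of glutathione S-transferase (GST) and expressed in 96-well plates. Approximately 48 clones from rounds 4 and 5 went to phage ELISA. The reported value is the ELISA signal on the GST-domain fusion over the signal on GST alone, and positive clones were sequenced.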

Binder | phage ELISA signal ratio
B1 | 8.56
B2 | 8.99
B3 | 10
B4 | 14
B5 | 15.5
B6 | 17
B7 | 26.9
B8 | 28.4

Biological target: T2, NR1H4 256-474 Hormone_recep (domain …
Assay: as above
Summary of the method: as §1

Binder | phage ELISA signal ratio
B9 | 7.27
B10 | 12.3
B11 | 14.3

Biological target: T3, NR2C1 355-603 Hormone_recep (domain …
Assay: as above
Summary of the method: as §1

Binder | phage ELISA signal ratio
B12 | 3.03
B13 | 8.51
B14 | 9.25
B15 | 15
B16 | 19.1
B17 | 24.8

Biological target: NR2E3 154-410 Hormone_recep (domain begin residue: 154, domain end residue: 410), Q9Y5X4
Sequence (Q9Y5X4 whole entry): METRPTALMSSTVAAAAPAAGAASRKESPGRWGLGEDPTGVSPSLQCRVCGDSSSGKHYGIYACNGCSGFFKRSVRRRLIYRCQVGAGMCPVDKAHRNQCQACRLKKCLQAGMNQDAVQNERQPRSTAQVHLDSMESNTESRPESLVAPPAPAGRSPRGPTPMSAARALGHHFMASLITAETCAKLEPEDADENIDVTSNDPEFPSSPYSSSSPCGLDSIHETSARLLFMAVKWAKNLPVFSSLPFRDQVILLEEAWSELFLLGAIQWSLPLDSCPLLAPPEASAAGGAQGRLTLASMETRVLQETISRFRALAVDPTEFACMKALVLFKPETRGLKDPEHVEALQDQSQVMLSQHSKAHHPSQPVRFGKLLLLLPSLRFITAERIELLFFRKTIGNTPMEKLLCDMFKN
Assay: as above
Summary of the method: as §1

Binder | phage ELISA signal ratio
B18 | 6.08

Biological target: T4, NR4A2 327-598 Hormone_recep (domain …
Assay: as above
Summary of the method: as §1

Binder | phage ELISA signal ratio
B19 | 5.78
B20 | 9.75
B21 | 9.75
B22 | 14.5
B23 | 15
B24 | 20.2
B25 | 24.1
B26 | 30.5

Biological target: T5, NR4A3 356-626 Hormone_recep (domain …
Assay: as above
Summary of the method: as §1

Binder | phage ELISA signal ratio
B27 | 4.47

Biological target: NR5A1 221-461 Hormone_recep (domain begin residue: 221, domain end residue: 461), Q13285
Sequence (Q13285 whole entry): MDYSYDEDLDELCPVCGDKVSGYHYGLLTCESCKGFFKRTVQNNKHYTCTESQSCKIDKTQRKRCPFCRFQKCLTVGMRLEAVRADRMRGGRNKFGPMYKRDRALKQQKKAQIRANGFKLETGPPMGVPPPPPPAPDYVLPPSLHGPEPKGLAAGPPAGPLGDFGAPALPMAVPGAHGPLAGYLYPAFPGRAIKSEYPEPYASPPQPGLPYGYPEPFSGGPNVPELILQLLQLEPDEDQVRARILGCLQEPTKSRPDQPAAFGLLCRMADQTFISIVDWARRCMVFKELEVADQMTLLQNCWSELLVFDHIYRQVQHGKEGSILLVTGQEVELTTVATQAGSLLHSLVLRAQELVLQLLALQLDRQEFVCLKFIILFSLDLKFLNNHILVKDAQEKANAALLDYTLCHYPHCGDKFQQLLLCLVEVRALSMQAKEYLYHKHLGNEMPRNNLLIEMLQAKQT
Assay: as above
Summary of the method: as §1

Binder | phage ELISA signal ratio
B28 | 5.49

Biological target: NR5A2 297-541 Hormone_recep (domain begin residue: 297, domain end residue: 541), O00482
Sequence (O00482 whole entry): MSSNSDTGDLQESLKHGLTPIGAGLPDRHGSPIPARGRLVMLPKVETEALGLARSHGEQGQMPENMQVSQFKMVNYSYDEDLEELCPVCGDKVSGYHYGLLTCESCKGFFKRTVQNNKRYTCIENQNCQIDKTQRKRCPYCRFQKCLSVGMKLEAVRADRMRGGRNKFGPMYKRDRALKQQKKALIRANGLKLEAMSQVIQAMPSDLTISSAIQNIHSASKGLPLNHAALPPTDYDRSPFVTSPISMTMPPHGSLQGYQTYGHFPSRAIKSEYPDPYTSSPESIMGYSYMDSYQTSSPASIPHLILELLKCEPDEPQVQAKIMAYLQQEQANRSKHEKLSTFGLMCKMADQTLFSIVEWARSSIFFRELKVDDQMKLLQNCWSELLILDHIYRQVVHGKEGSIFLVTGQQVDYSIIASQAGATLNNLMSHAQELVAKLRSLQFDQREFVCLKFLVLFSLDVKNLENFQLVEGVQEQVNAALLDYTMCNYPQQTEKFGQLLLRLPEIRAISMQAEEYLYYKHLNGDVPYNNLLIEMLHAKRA
Assay: as above
Summary of the method: as §1

Binder | phage ELISA signal ratio
B29 | 4.92
B30 | 11.2
